Experimental data taken from PubChem BioAssay (NCATS).
Unmarked numbers belong to inactive results. Inconclusive results are not listed. Activity calls are given as the source filed them. Calls follow the shape of the dose curve; as a rule, active = well fitted curve in the direction sought with a large enough effect; inconclusive = small, poorly fitted or top-dose-only effect, or another doubt; inactive = no such curve, though single readings can be large; an effect the other way counts as inactive or inconclusive.

molecular target: Luciferin 4-monooxygenase (Photinus pyralis) (UniProt P08659); experiment: Primary firefly luciferase (FLuc) qHTS assay for identification of artifact compounds. (AID 1845220); details: purified firefly luciferase, luminescence, 5 min; series mostly up to 54.1 µM; activity change, negative = inhibition: at the top concentration; also: nearly all actives have a fitted effect of over 60% in size;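 as to activity change, negative = inhibition: plate controls were DMSO vehicle for no effect and no enzyme for full effect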
Procedure, shortened: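 FLuc 10 nM; luciferin 10 uM; ATP 10 uM; Tris-acetate pH 7.6, Mg-acetate 10 mM; 15 min RT preincubation; 5 min reaction; luminescence.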

Row | Compound | activity change, negative = inhibition | outcome
1 | CC(=O)N1N=C(c2ccc(N)cc2)c2cc3c(cc2C[C@H]1C)OCO3 | 3.9% | 
2 | COC(=O)[C@]12CCCC(C)(C)C1CCc1cc(C(C)C)c(O)c(O)c12 (stereo partly specified) | -2.69% | 
3 | COc1ccc(CN(C(=O)[C@@H](N)Cc2c(C)cc(C(N)=O)cc2C)[C@@H](C)c2ncc(-c3ccccc3)[nH]2)cc1C(=O)O | -13.6% | 
4 | C=CC/C=C\C/C=C\CCCCCCCc1cc(O)cc(O)c1 | -6.4% | 
5 | CN1C2CCC1CC(OC(=O)N1Cc3ccccc3NC1=O)C2 (stereo unspecified) | 2.23% | 
6 | COC(=O)CC1CC2(C(=O)c3c(O)cccc3C2(O)C(=O)OC)C(C)O1 (stereo unspecified) | 4.06% | 
7 | c1cncc(OC[C@@H]2CCN2)c1 | 2.01% | 
8 | Cc1c(Cl)c(OCC(=O)N2CCN(C)CC2)nc2sc(C(=O)NC3CC3)c(N)c12 |  | inactive
9 | CN1CCc2cc3c(cc2C1C1OC(=O)c2c1ccc1c2OCO1)OCO3 (stereo unspecified) |  | inactive
10 | C#CCO[C@H]1CN2CCC1CC2 | -4.05% | 
11 | CC1CCCC(O)CC(=O)Cc2cc(O)cc(O)c2C(=O)O1 (stereo unspecified) | -0.0778% | 
12 | COc1ccsc1CNCC[C@@]1(c2ccccn2)CCOC2(CCCC2)C1 | -2.7% | 
13 | C1=C(c2cnc[nH]2)c2ccsc2CC1 | -10.5% | 
14 | CC1=CC2(O)/C=C/C(C)(O)C(O)C(O)/C=C/C(=O)OC23C(=O)NC(CC(C)C)C3C1C (stereo unspecified) | -1.76% [at 25.7 µM] | 
15 | C/C=C1/CN2CC[C@]34C(=Nc5ccc(OC)cc53)C2C[C@@H]1C4(CO)C(=O)OC (stereo partly specified) | 3.03% | 
16 | Cc1cccc(NC(=O)N[C@H]2CN(C)c3ccccc3C(c3ccccc3)=N2)c1 | 3.91% | 
17 | Oc1ccc2c3c1O[C@H]1c4[nH]c5c(N=C=S)cccc5c4C[C@@]4(O)[C@@H](C2)N(CC2CC2)CC[C@]314 | 0.681% | 
18 | CO[C@@H]1[C@H](O)[C@@H](O[C@@H]2C[C@H]3CC[C@@H]4C(CC[C@]5(C)[C@@H](C6=CC(=O)OC6)CC[C@]45O)[C@@]3(C)[C@H](O)C2)O[C@H](C)[C@@H]1O (stereo partly specified) | -5.89% [at 25.7 µM] | 
19 | C[C@@H]1CCC/C=C/[C@H]2C[C@@H](O)C[C@@H]2[C@@H](O)/C=C/C(=O)O1 |  | inactive
20 | C[C@]12CCC(=O)C=C1CC[C@@H]1[C@@H]2[C@@H](O)C[C@]2(C)C(=O)CC[C@@H]12 | 2.12% | 
21 | CCC(C)(O)C1(C(=O)O)COC(=O)C1 (stereo unspecified) |  | inactive [at 86.2 µM]
22 | COC(=O)C1=COC(C)C2CN3CCC4(C(=O)Nc5ccccc54)C3CC12 (stereo unspecified) | -1.57% | 
23 | CC1(C)C(=O)N(c2ccc(C#N)c(C(F)(F)F)c2)C(=O)N1CCCCO |  | inactive
24 | O=C1N[C@@H](Cc2ccccc2)CN2CCCC[C@@H]12 | 0.0004% | 
25 | CN1C(=O)CN=C(c2ccccc2Cl)c2cc(Cl)ccc21 | 3.95% | 

system: not listed separately; experiment: Primary fluorescence-based thiol-reactive (MSTI) qHTS assay for identification of artifact compounds. (AID 1845221); details: MSTI thiol-reactivity probe, 1 h; series mostly up to 53.8 µM; activity change, negative = thiol reactive: at the top concentration; also: nearly all actives have a fitted effect of over 65% in size; also: potency is read from the fitted curve at half-maximal effect;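 as to activity change, negative = thiol reactive: thiol-reactive compounds lower the probe fluorescence signal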
Procedure, shortened: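 Curve-fitted percent inhibition (4-parameter Hill) derived from fluorescence, Ex 525/Em 598 nm, scaled with Acetyl-MSTI and MSTI; 1 h incubation at room temperature.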

Row | Compound | activity change, negative = thiol reactive | Potency
26 | CC1=CC2/C=C(\C)CCCC(O)/C=C/C(=O)OC23C(=O)NC(CC(C)C)C3C1C (stereo unspecified) | 58.3% | 
27 | C=CC(C)(C)c1[nH]c2c(CC=C(C)C)cc(CC=C(C)C)cc2c1C[C@@H]1NC(=O)[C@H](C)NC1=O | 0.604% | 
28 | COc1cc(O)c2c(c1)/C=C/C[C@@H](O)[C@@H](O)C(=O)CCC[C@H](C)OC2=O | 12.2% | 
29 | CC(=O)O[C@H]1CC[C@H]2[C@@H]3CC[C@H]4CC(=O)C=C(C)[C@]4(C)[C@H]3CC[C@]12C | 36.3% | 
30 | COc1cc(N2CCN(C)CC2)ccc1N |  | 1.19 µM (active)
31 | COCC(C(=O)OC1CC2CCC(C1)N2C)c1ccccc1 (stereo unspecified) | 0.961% | 
32 | NC(=O)c1ncn2c1CN=C(c1ccccc1Br)c1cc(F)ccc1-2 | 45% | 
33 | Cc1c(N2C(=O)[C@@H]3[C@H](O)CCN3C2=O)ccc(C#N)c1Cl | -21.8% | 
34 | CC(=O)O[C@@H]1[C@H]2CC[C@H]3[C@@](C)(O)[C@@H]4C[C@H](O)C(C)(C)[C@@]4(O)[C@H](O)C[C@@]13C[C@@]2(C)O | 13.1% [at 25.6 µM] | 
35 | COc1ccc(CN(C(=O)[C@@H](N)Cc2c(C)cc(C(N)=O)cc2C)[C@@H](C)c2ncc(-c3ccccc3)[nH]2)cc1C(=O)O | 67.4% | 
36 | CN1C2CCC1CC(OC(=O)N1Cc3ccccc3NC1=O)C2 (stereo unspecified) | -6.53% | 
37 | c1cncc(OC[C@@H]2CCN2)c1 | -9.16% | 
38 | Cc1c(Cl)c(OCC(=O)N2CCN(C)CC2)nc2sc(C(=O)NC3CC3)c(N)c12 | -0.0537% | 
39 | C#CCO[C@H]1CN2CCC1CC2 | 0.583% | 
40 | COc1ccsc1CNCC[C@@]1(c2ccccn2)CCOC2(CCCC2)C1 | -1.89% | 
41 | C1=C(c2cnc[nH]2)c2ccsc2CC1 |  | 10.6 µM (active)
42 | CC1=CC2(O)/C=C/C(C)(O)C(O)C(O)/C=C/C(=O)OC23C(=O)NC(CC(C)C)C3C1C (stereo unspecified) |  | 10.3 µM (active)
43 | Cc1cccc(NC(=O)N[C@H]2CN(C)c3ccccc3C(c3ccccc3)=N2)c1 | 589% | 
44 | Oc1ccc2c3c1O[C@H]1c4[nH]c5c(N=C=S)cccc5c4C[C@@]4(O)[C@@H](C2)N(CC2CC2)CC[C@]314 | -20.9% | 
45 | CO[C@@H]1[C@H](O)[C@@H](O[C@@H]2C[C@H]3CC[C@@H]4C(CC[C@]5(C)[C@@H](C6=CC(=O)OC6)CC[C@]45O)[C@@]3(C)[C@H](O)C2)O[C@H](C)[C@@H]1O (stereo partly specified) | 15.2% [at 25.6 µM] | 
46 | C[C@@H]1CCC/C=C/[C@H]2C[C@@H](O)C[C@@H]2[C@@H](O)/C=C/C(=O)O1 | -4.08% | 
47 | C[C@]12CCC(=O)C=C1CC[C@@H]1[C@@H]2[C@@H](O)C[C@]2(C)C(=O)CC[C@@H]12 | 29.3% | 
48 | COC(=O)C1=COC(C)C2CN3CCC4(C(=O)Nc5ccccc54)C3CC12 (stereo unspecified) | 27.2% | 
49 | CC1(C)C(=O)N(c2ccc(C#N)c(C(F)(F)F)c2)C(=O)N1CCCCO | 22% | 
50 | O=C1N[C@@H](Cc2ccccc2)CN2CCCC[C@@H]12 | -13.6% | 
51 | CN1C(=O)CN=C(c2ccccc2Cl)c2cc(Cl)ccc21 | 28.3% | 
